The structures appear in SMILES notation. About 83,000 compounds went through this panel and 20% of them were active in at least one assay; those are over-represented in the sample as a whole.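 Compound tested at a single concentration for 48 hours in 96-well plates; a percent growth value below 10 was scored as active.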 Unmarked numbers belong to inactive results. Active and inactive are the calls of the source.

Assay in all cases: NCI-60 one-dose screen, 48 h (100 = growth as untreated, 0 = no growth, -100 = all killed)
Settings in all cases: 10 µM unless noted

Test [1] relates to NCI-H23 lung.
For test [2], the system named is NCI-H226 lung.
In test [3] the test system is NCI-H322M lung.
Test [4] relates to HOP-62 NSCLC.
Test [5] has as its system NCI-H460 lung.
The subject of test [6] is HOP-92 NSCLC.
Test [7] concerns NCI-H522 lung.
Test [8] deals with A549/ATCC NSCLC.
The subject of test [9] is 786-0 renal.
In test [10] the test system is COLO 205 colon.
The test system of test [11] is DU-145 prostate.
For test [12], the system named is K-562 leukemia.
In test [13] the test system is MALME-3M melanoma.
In test [14] the test system is MDA-MB-231 breast.
In test [15] the test system is RXF 393 renal.
Test [16] has as its system SF-268 CNS.
Test [17] concerns SF-295 CNS.
The subject of test [18] is SF-539 CNS.
In test [19] the test system is UACC-257 melanoma.
In test [20] the test system is M14 melanoma.

`C=CCn1c(C)nc2cc(Nc3nc(N4CCCC4)nc4nc[nH]c34)ccc21`: the growth in [1] is 52.4%; in [2], 58.9%; in test [3], 50.9%; in [4], 50.6%; in [5] it was 0.371% (active); in [6] it was -39.5% (active). Also, the growth was 56.3% in test [7]; 46.3% in test [8]; -76.1% (active) in test [9]; 73.4% in test [10]; 48.2% in [11]; -9.1% (active) in [12]. The growth in [13] is -29.3% (active); in test [14], -25% (active); in test [15] it was 54.4%; in test [16], 29.3%; in test [17] it was 31.2%; in [18], -18.7% (active). Also, the growth in test [19] was 60.9%; in [20], 28.8%.

Consider `CC(C)(C)CC(C)(C)NCc1cc(C(C)(C)C)cc(CNC(C)(C)CC(C)(C)C)c1O`, for which the growth was 38.7% in test [1]; 72.7% in test [2]; 83.3% in test [3]; 69.4% in test [4]; 50.8% in test [5]; -1.38% (active) in test [6]. Moreover, the growth was 8.73% (active) in test [7]; 67.6% in test [8]; 71.1% in test [9]; 0.858% (active) in test [10]; 66.6% in [11]; 3.08% (active) in test [12]. Moreover, the growth in [13] is 51%; in [14], 23.3%; in [15], 76.2%; in test [16], 85.2%; in test [17] it was 57.7%; in test [18], 83.8%. Besides, the growth in [19] is 75.3%; in test [20], 70.1%.

With `NC(N)=N/N=C/c1ccccc1`, the growth in [1] is 102%; in test [2], 97.8%; in [3], 91.2%; in test [4] it was 101%; in test [5] it was 103%; in test [6] it was 95.8%. The growth in test [7] is 85.6%; in test [8], 97.4%; in test [9], 103%; in [10], 99.9%; in [11] it was 105%; in [12], 96.1%. The growth in test [13] is 102%; in test [14], 92.9%; in test [15], 101%; in [16] it was 103%; in test [17], 88.3%; in test [18], 98%. Besides, the growth in test [19] is 93.9%; in [20] it was 103%.

For `O=c1cc(N2CCOCC2)oc2c(-c3ccc4c(c3)OCCO4)csc12`, the growth was 31.9% in [1]; 11.6% in test [2]; 19.8% in test [3]; 15.5% in [4]; 22% in test [5]; 11.9% in test [6]. In addition, the growth in test [7] is 28.8%; in test [8], 12.9%; in test [9], 9.88% (active); in test [10], 5.88% (active); in test [11], 22.8%; in [12], 25.6%. The growth is -3.44% (active) in test [13]; 20.3% in [14]; -22.5% (active) in test [15]; 29.8% in test [16]; 0.878% (active) in [17]; 3.65% (active) in test [18]. For the same compound, the growth in test [19] was 18.6%; in [20], 12.3%.

Regarding `COc1ccc(C2CC(c3cccc(Nc4ccnc5cc(Cl)ccc45)c3)=NN2c2ccccc2)cc1` (stereo not given), the growth in test [1] was 80%; in test [2], 89%; in test [3] it was 75%; in test [4] it was 60%; in [5] it was 43.7%; in test [6] it was 57.8%. Further, the growth was 54.4% in test [7]; 52.1% in test [8]; 91.8% in [9]; 80.4% in test [10]; 82.8% in test [11]; 20.7% in [12]. The growth was 58.7% in test [13]; 74.2% in test [14]; 99% in [15]; 71.2% in test [16]; 23% in test [17]; 65.4% in test [18]. In addition, the growth is 59.7% in test [19] and 27% in [20].

With `COc1c(C(=O)/C=C/c2ccc(C)o2)c(O)cc2occc12`, the growth was 79.5% in test [1]; 75.3% in test [2]; 97.2% in [3]; 59.2% in test [4]; 70.1% in test [5]; 68% in [6]. The growth in test [7] was 41.8%; in test [8], 58.8%; in test [9], 99.1%; in test [10], 104%; in test [11] it was 87.1%; in test [12], 22.5%. In addition, the growth in [13] is 76.7%; in test [14], 89%; in test [15], 62%; in [16] it was 80.1%; in test [17], 82.4%; in [18], 80.6%. The growth in test [19] is 86.1%; in test [20], 55.5%.

Regarding `CCSc1ccc([C@@H]2[C@@H](O)C(=O)N2c2cc(OC)c(OC)c(OC)c2)cc1`, the growth in [1] was 34%; in test [2], 50.7%; in test [3], 39.4%; in test [4], 22.6%; in test [5] it was 5.97% (active); in test [6], 101%. Moreover, the growth in test [7] was 6.56% (active); in test [8], 20.8%; in [9] it was 14%; in test [10], -48.8% (active); in [11] it was 12.5%; in test [12] it was 7.65% (active). In addition, the growth was 71% in test [13]; 23.6% in [14]; 35.9% in test [15]; 31.4% in [16]; 18.1% in test [17]; 1.7% (active) in test [18]. In addition, the figures for the growth in test [19] and in [20] were 66.5% and 10.4%, respectively.

`O=c1cc(-c2ccc3c(c2)OCCO3)oc2cc(Cl)ccc12`: the growth is 61% in test [1]; -12.9% (active) in [2]; -6.58% (active) in [3]; 1.84% (active) in [4]; -57.9% (active) in [5]; -8.2% (active) in test [6]. Besides, the growth in [7] was -12.7% (active); in test [8] it was 11.2%; in test [9], -42.8% (active); in [10] it was 40.7%; in test [11], 25.6%; in test [12] it was 35.1%. Also, the growth was -16.3% (active) in test [13]; 27.3% in test [14]; 55.6% in [15]; 21.1% in [16]; 19.6% in [17]; -32.7% (active) in test [18]. The growth in test [19] was 52.8%; in test [20], 60.6%.

The values above are taken from PubChem BioAssay (NCI).
